The record followed here is PubChem BioAssay AID463173 (ICCB-Longwood Screening Facility, Harvard Medical School, 2010).

Hit rate of the full screen: of about 52,000 compounds, about 4,300 (8.3%) were called active. Many of the other results were omitted from the sample, so actives are more common in it than they were. A number with no mark means an inactive call. Rule as the data show it: active = survival mostly below about 52% (no sharp cut-off); inactive = mostly above about 56%.

This experiment concerns DeltatarO mutant. The experiment can be described thus: growth inhibition of S. aureus wild type versus tarO mutant, primary screen, teichoic acid synthesis inhibitors, RN4220, OD600 (AID 463173). Particulars: OD600, 18 h, hits give low values, screened at 18.75 µg/mL (by protocol).
In the case of `COc1ccc(N2CCN(CCCNC(=O)C3COc4ccccc4C3)CC2)cc1` (configuration not stated), the survival is 131%.
Turning to `CCOc1ccccc1NC(=O)CCc1c(C)nn(-c2ccc(N3CCOCC3)nn2)c1C`, the survival is 80%.
The same measure for `COc1ccc(NS(=O)(=O)c2ccc3nc(-c4ccccc4)[nH]c3c2)cc1`: 72%.
As for `CCc1cccc(NC(=O)Cn2c(=O)n(CC3CCC(C(=O)NC)CC3)c(=O)c3sccc32)c1` (configuration not stated), the survival is 83%.
As for `COc1ccccc1NC(=O)C(C#N)Cc1cc2cc(C)cc(C)c2[nH]c1=O` (configuration not stated), the figure is 98%; as for `COCCn1ccc2c(OCC(=O)NCc3ccc(F)cc3)cccc2c1=O`, 92%.
Consider `CCOc1ccc(NC(=O)CSc2cn(CC(=O)N3CCCCCC3)c3ccccc23)cc1`, for which the survival was 95%.
As for `CCOC(=O)c1cccc(NC(=O)c2cc3cc4cc(OC)ccc4nc3s2)c1`, the figure is 76%.
The same measure for `CCN1CCN(c2ncc3c(n2)CCN(Cc2ccc(Br)s2)C3)CC1`: 76%.
The same measure for `Cc1cc(F)ccc1NC(=O)c1c(C)oc2c1C1=NCCN1C=N2`: 102%; for `COc1ccc(NC(=O)c2c(NC(=O)c3cccc(C)c3)sc3c2CCC3)cc1`: 64%.
As to `Cc1ccc2c(CC(=O)Nc3ccc(S(=O)(=O)N4CCC(C)CC4)cc3)coc2c1`, the survival was 59%.
Consider `N#CC(C#N)=C(C#N)c1cc2c([nH]1)CCCC2`, for which the survival is 81%.
As to `Cc1ccc(-c2n[nH]c3c2C(c2ccc(C(C)(C)C)cc2)NC3=O)cc1` (configuration not stated), the survival was 109%.
The same measure for `O=[N+]([O-])c1ccc(C(c2sc3nc(-c4ccco4)nn3c2O)N2CCN(c3cccc(Cl)c3)CC2)cc1` (configuration not stated): 47% (active).
As for `Cc1ccc(/C=C/c2nc3ccccc3[nH]2)cc1`, the figure is 67%; as for `CCN1C(=O)c2ccccc2Sc2ccc(NC(=O)Nc3ccccc3OC)cc21`, 61%; as for `COc1ccc(/C=C/c2nc(C#N)c(N3CCCCCC3)o2)cc1OC`, 45% (active).
As for `O=S(=O)(c1ccccc1)c1nc(-c2ccc(F)cc2)oc1N1CCOCC1`, the figure is 90%; as for `CCn1cc(C(=O)NCCc2ccc(C)cc2)c(=O)c2cc(S(=O)(=O)N3CCc4ccccc4C3)ccc21`, 67%.
`CC(=O)Nc1nonc1-c1nnc(SCc2ccccc2)n1C`: the survival is 44%.
As for `CCC(NC(=O)Nc1cc(OC)ccc1OC)c1c(-n2cccc2)sc2c1CCN(CC)C2` (configuration not stated), the figure is 88%.
As for `COc1ccc(CCNC(=O)c2cc3sccc3n2Cc2ccc(Cl)cc2)cc1OC`, the figure is 88%.
As for `COc1ccc(C(=O)Oc2ccc(C(c3c(C)[nH][nH]c3=O)c3c(C)[nH][nH]c3=O)cc2)cc1`, the figure is 80%; as for `COc1ccc(CC(=O)NCCc2csc(-c3ccc(C(F)(F)F)cc3)n2)cc1`, -5% (active); as for `CC(C)c1ccc(NC(=O)c2ccc3c(c2)CCN3S(=O)(=O)c2ccccc2)cc1`, 44% (active).
In the case of `CCOC(=O)c1ccc(NC(=O)CN(Cc2ccc(C)cc2)S(=O)(=O)c2ccc(C)cc2)cc1`, the survival is 58%.
Turning to `NC(=O)CSc1ncc2c(n1)-c1ccccc1N(Cc1ccccc1)S2(=O)=O`, the survival was 89%.
Regarding `CCCCOc1ccc(C(=O)Nc2onc3c2CCCC3)cc1`, the survival was 49% (active).
As for `COC(=O)c1c(SCC(=O)Nc2cc(C)cc(C)c2)[nH]c2ccccc2c1=O`, the figure is 39% (active); as for `Cc1ccc(C(C)(C)C)c(OCC(=O)NCCc2nc3ccccc3[nH]2)c1`, 70%; as for `O=C(Nc1ccc(F)cc1F)C1CCN(c2ncccn2)CC1`, 58%.
`COc1ccc(S(=O)(=O)Nc2ccc(-c3cn4ccsc4n3)cc2)cc1C`: the survival was 128%.
As for `Cc1c(Cl)cccc1NC(=O)c1ccc(C(=O)Nc2cccc(Cl)c2C)cc1`, the figure is 81%; as for `CCCc1cc(N2CCN(c3cccc(C)c3C)CC2)n2cnnc2n1`, 52%.
The same measure for `CCOC(=O)c1c(NC(=O)COc2cccc(C(F)(F)F)c2)sc2c1CCCCC2`: 60% (active); for `Cc1ccc(NC(=O)c2nc(S(C)(=O)=O)ncc2N(Cc2cccc(F)c2)Cc2ccco2)cc1C`: 45%.
The same measure for `COCCCNC(=O)CSc1nc2cc3c(cc2c(=O)n1CCCCCC(=O)NCc1ccc(OC)cc1)OCO3`: 6% (active); for `COc1cccc(OCCn2c(-c3ccc(Br)cc3)nc3ccccc3c2=O)c1`: 82%.
With `CCc1ccc(NC(=O)N2CC=C(c3c[nH]c4ccccc34)CC2)cc1`, the survival was 39% (active).
As for `COC(=O)c1ccc(NC(=O)NC(C)c2c(-n3cccc3)sc(C)c2C)cc1` (configuration not stated), the figure is 52%; as for `O=c1[nH]c(SCc2ccc(Br)cc2)nc2c1CCCC2`, 52%; as for `CC(C)c1ccc(C2c3c(-c4ccccc4O)n[nH]c3C(=O)N2CCc2ccccc2)cc1` (configuration not stated), 50%.
For the molecule `COC(=O)c1ccc2c(=O)n(CCCCCC(=O)N3CCN(c4ccc(Cl)cc4)CC3)c(=O)[nH]c2c1`, the survival is 116%.
As for `CCNC(=S)N1CCC(NC(=O)C23CC4CC(CC(C4)C2)C3)CC1`, the figure is 80%; as for `CC(=O)Nc1ccc(NC(=O)C2CCN(c3c(NC(C)=O)c(C)nn3-c3ccccc3)CC2)cc1`, 67%.
As for `CCc1ccc(NC(=O)c2ccc(CN3CC(=O)N4CCCCC4C3=O)cc2)cc1` (configuration not stated), the figure is 66%; as for `Cc1ccc(-n2c(=O)[nH]c3sc4c(c3c2=O)CCCC4)cc1`, 133%.
As for `CC(C)NC(=O)Cn1c(SCC(=O)N2CCc3ccccc32)nc2ccccc21`, the figure is 97%.
For the molecule `Cc1ccc(NC2OC(=O)c3ccccc32)cc1` (configuration not stated), the survival was 31% (active).
Regarding `CCCCn1c(SCC(=O)c2ccccc2)nc2c(sc3ccccc32)c1=O`, the survival is 17% (active).
As for `Cc1cccc(NC(=O)c2oc3ccccc3c2NC(=O)c2cc(=O)c3ccccc3o2)c1`, the figure is 73%.
The same measure for `COC(=O)c1sc(-c2ccccc2)cc1NC(=O)c1cccc(F)c1`: 94%.
As for `Cn1cc(S(=O)(=O)N2CCCCCC2)cc1C(=O)Nc1ccc(Cl)c(C(F)(F)F)c1`, the figure is 67%.
With `O=C(O)c1ccccc1C(=O)Nc1ccc(Br)c2cccnc12`, the survival was 49%.
In the case of `CCCC(=O)Nc1nnc(S(=O)(=O)N(C)c2ccccc2)s1`, the survival is 108%.
With `O=C(Nc1nc2n(n1)C(c1ccc(F)cc1)C=C(c1ccccc1)N2)c1cccc([N+](=O)[O-])c1` (configuration not stated), the survival is 99%.
In the case of `COc1ccc2c(Sc3ccc(Cl)cc3)c(C(=O)N3CCCCC3)[nH]c2c1`, the survival is 40% (active).
For the molecule `CCc1ccc(NC(=O)Cc2c(C(=O)O)c(C)cn2C)cc1`, the survival was 87%.
As for `CCN(CC)C(=O)c1sc2c(c1C)c(=O)n(-c1ccc(C)c(C)c1)c(=O)n2CC(=O)Nc1ccc(F)cc1`, the figure is 92%; as for `Cc1c(Cl)cccc1-n1ncc(C(=O)Nc2ccc(Br)cc2F)c1C1CCNCC1`, 87%.
As for `C=C(C)Cn1c(SCC(=O)Nc2cccc(Cl)c2)nc2sc3c(c2c1=O)CCCC3`, the figure is 126%.
As for `COc1cc2ccccc2cc1C(=O)Nc1cccc(-c2nc3ccccc3o2)c1`, the figure is 7% (active).
Take `CCOC(=O)c1ccc(NC(=O)CC2Nc3ccccc3NC2=O)cc1` (configuration not stated): the survival is 62%.
For the molecule `CCc1ccc(NC(=O)c2sc3nc4c(cc3c2N)CN(CC)CC4)cc1`, the survival is 49% (active).
Regarding `Cc1ccc(S(=O)(=O)Nc2nc3c(s2)C(=O)CC(C)(C)C3)cc1`, the survival was 91%.
The same measure for `COc1ccc(-c2cc(C)no2)cc1S(=O)(=O)N1CCN(c2ccc(C(C)=O)cc2)CC1`: 91%.
As for `COc1ccc(N(CC(=O)Nc2cccc(Cl)c2C)S(=O)(=O)c2c(C)nn(C)c2C)cc1`, the figure is 62%.
As to `CC(=O)N1CCc2cc(Br)cc(S(=O)(=O)CCC(=O)N3CCN(c4cccc(C)c4C)CC3)c21`, the survival is 45% (active).
The same measure for `Cc1oc2ncn(C)c(=O)c2c1C(=O)NCCCN(Cc1ccccc1)C(C)C`: 72%; for `Cc1ccc(/C=C/c2onc(C)c2S(=O)(=O)N2CCC(C(=O)N3CCC(N(C)C(C)C)CC3)CC2)cc1`: 67%.
Turning to `O=C(Nc1cccc2cccnc12)c1ccccc1[N+](=O)[O-]`, the survival was 68%.
As for `CC(C)C(=O)Nc1nnc2n1CCS2`, the figure is 101%.
In the case of `CCC(NC(C)=O)c1ccccc1` (configuration not stated), the survival was 71%.
As for `O=C1CN(C(=O)Nc2ccccc2Cl)C(c2ccccc2)c2c(sc3c2CCCC3)N1` (configuration not stated), the figure is 73%; as for `COc1ccc(Cc2nc3ccc(C(=O)NCCc4ccc(OC)c(OC)c4)cc3o2)cc1`, 77%.
The same measure for `Cc1cccc(C(=O)Nc2ccc(C(=O)OCc3cc(=O)n4nc(CC(C)C)sc4n3)cc2)c1`: 99%; for `COc1ccccc1CNc1ccc(-c2nc(-c3ccco3)no2)cc1[N+](=O)[O-]`: 45%.
The same measure for `Cc1ccccc1-c1noc(CSc2nc3ccccc3[nH]2)n1`: 57%.
As to `CCc1ccc2nc(N3CCN(C(=O)c4ccco4)CC3)sc2c1`, the survival was 86%.
As for `CCCCC(CC)CNC(=O)C1CCC(CNS(=O)(=O)c2cccc3nsnc23)CC1` (configuration not stated), the figure is 65%.
As for `CCOC(=O)c1cc(-c2ccc(F)cc2)n(CC(=O)NCc2ccc(OC)cc2)c1C`, the figure is 75%.
